The source made the active and inactive calls. Entries that show only a call come without a potency. Calls follow the shape of the dose curve; as a rule, active = well fitted curve in the direction sought with a large enough effect in the repeat runs; inconclusive = weak or mixed curves; inactive = flat fitted curve, though single readings scatter.

The experiment can be described thus: qHTS assay to test for compound auto fluorescence at 460 nm (blue) in HepG2 cell free culture (AID 720685). To be noted: Cell-free culture medium, blue autofluorescence 405/460 nm; series mostly up to 91.3 µM. The procedure, abridged: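 Cell-free plates of MEM plus 10% FBS received 23 nL compound or DMSO vehicle; blue-channel (405/460 nm) intensity scored against triamterene as reference fluorophore.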
Take `O=C1NC(=O)C(c2ccccc2)(c2ccccc2)N1`: the Potency entry was “inactive”. Take `O=c1[nH]cnc2c1ncn2[C@H]1CC[C@@H](CO)O1`: the Potency entry is “inactive”. The same measure for `C=C(C)C(=O)OCC(C)O` (centres undefined): “inactive”.

As for `CC(C)c1c(C(=O)Nc2ccccc2)c(-c2ccccc2)c(-c2ccc(F)cc2)n1CC[C@@H](O)C[C@@H](O)CC(=O)O`, the Potency result is “inactive”. On to `O=C(Nc1ncc([N+](=O)[O-])s1)c1cccs1`, for which the Potency entry was “inactive”. To `CN1[C@@H]2CC(OC(=O)[C@H](CO)c3ccccc3)C[C@H]1[C@@H]1O[C@@H]12` (some centres undefined) belongs “inactive”. In the case of `C/C=C/C=C/C(=O)O`, the Potency entry is “inactive”. The same measure for `C1=CC2C3C=CC(C3)C2C1` (centres undefined): “inactive”; for `CCCC[P+](CCCC)(CCCC)CCCC`: “inactive”; for `CN1CCC[C@H]1c1cccnc1`: “inactive”. To `C1CCC(C(CC2CCCCN2)C2CCCCC2)CC1` (centres undefined) belongs “inactive”; to `O=S1(=O)OC(c2ccc(O)cc2)(c2ccc(O)cc2)c2ccccc21`, “inactive”; to `Cc1ccc(S(=O)(=O)O)cc1`, “inactive”.

`CC/C(=C(\c1ccccc1)c1ccc(OCCN(C)C)cc1)c1ccccc1`: the Potency entry is “inactive”. Turning to `CCCCCCc1ccc(O)cc1O`, the Potency entry is “inactive”. To `O=C1NS(=O)(=O)c2ccccc21` belongs “inactive”; to `COc1ccc2cc(S(=O)(=O)N[C@H](CC(=O)N[C@H](Cc3ccc(CN4[C@H](C)CCC[C@@H]4C)cc3)C(=O)N(C)C(C)C)c3ccc4c(c3)OCO4)ccc2c1`, “inactive”.

For the compound `C=C1CC[C@H](O)C/C1=C\C=C1/CCC[C@]2(C)[C@@H]([C@H](C)CCCC(C)C)CC[C@@H]12`, the Potency entry is “inactive”. As for `F[B-](F)(F)F`, the Potency result is “inactive”. The same measure for `CC(=O)CC(c1ccccc1)c1c(O)c2ccccc2oc1=O` (centres undefined): “inactive”; for `O=CC(=O)c1ccccc1`: “inactive”; for `CN[C@H]1CC[C@@H](c2ccc(Cl)c(Cl)c2)c2ccccc21`: “inactive”.

Consider `CCN(CC)C(=O)c1cccc(C)c1`, for which the Potency entry is “inactive”. `CCCCC(CC)C(=O)O` (centres undefined): the Potency result was “inactive”.

With `CC(C)NCC(O)c1ccc(O)c(O)c1` (centres undefined), the Potency result was “inactive”.

For `O=C1OC2(c3ccccc31)c1cc(Br)c(O)c(Br)c1Oc1c2cc(Br)c(O)c1Br`, the Potency entry was “inactive”. The same measure for `CC(=O)CCC(=O)O`: “inactive”; for `COc1ccc(CN(CCN(C)C)c2ccccn2)cc1`: “inactive”; for `CCN(Cc1c(F)cccc1Cl)c1c([N+](=O)[O-])cc(C(F)(F)F)cc1[N+](=O)[O-]`: “inactive”.

For the origin of these results see PubChem BioAssay (Tox21).
